Compound activity deposited in PubChem by several laboratories.
The list is not random: actives were taken first. Their share in the collection is about 3.1%.
TROY NFkB inh: inhibitors of TROY-dependent NF-kB signaling; Q293 LMP1-TROYcd NF-kB luciferase reporter, 4 h; inhibition, % at 10 µM; 360,000 tested, 0.98% active; AID 1347056;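 active = compounds whose plate-normalised and pattern-corrected inhibition of the luciferase reporter signal at the single screening dose is 50% or more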
EWS-Fli inh: EWS/Fli transcriptional activity inhibition. 350,000 tested, 0.67% active. inhibition, % at 12.6 µM. AID 651661. A673 NR0B1-luciferase reporter, viability-normalised;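 active = mean inhibition of at least 50% after viability correction, with every replicate also passing that limit; inconclusive = mean reaches 50% but only one of two replicates passes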;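 note: firefly luciferase signal divided by Alamar Blue viability fluorescence both relative to DMSO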
LGR2 antag: Drosophila LGR2 receptor signaling inhibition; HEK293 LGR2, CRE-luciferase, bursicon-stimulated, 4 h; inhibition, % at 9.99 µM; 380,000 tested, 0.35% active;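 active = drop in luminescence signal, shown as inhibition above about 50% in the replicate tests, limit read from the data, passing the limit was not always enough; inconclusive = probably only some replicates passing the limit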;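 note: agonist challenge used bursicon conditioned medium at about half maximal strength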
TWEAK-Fn14 inh: blocks TWEAK-Fn14 interaction in a reporter cell assay; 360,000 tested, 2% active; inhibition, % at 10 µM; TWEAK-stimulated Fn14 reporter cells, luciferase luminescence, 8 h; in the data active = inhibition above about 50%
EBV LMP1 NFkB: inhibitors of Epstein-Barr LMP1-induced NF-kappaB reporter; LMP1-induced NF-kappaB luciferase reporter cells, luminescence; inhibition, % at 12.5 µM; 350,000 tested, 0.69% active; AID 504558; in the data active = inhibition above about 41%; inconclusive = no clear call, values can overlap the other calls;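 note: 0% = neutral control wells and 100% = reference inhibitor control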
PAX8 inh HTS: PAX8 transcriptional activity inhibition; 360,000 tested, 1.2% active; AID 652154; inhibition, % at 12.6 µM; RMG-I TPO-luciferase reporter, SteadyGlo, 24 h;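 active = mean replicate inhibition at least 60% with every replicate also reaching 60%; inconclusive = only one of the two criteria is met; inactive = mean below 60% and not all replicates reaching 60%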;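 note: luciferase light reporting Pax8 driven TPO promoter activity; plate controls were median of neutral control wells for no effect and mitoxantrone controls for full effect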
The depositor's hits bear a star; ? = inconclusive; / = no result shown.

SMILES	TROY NFkB inh	EWS-Fli inh	LGR2 antag	TWEAK-Fn14 inh	EBV LMP1 NFkB	PAX8 inh HTS
COC(=O)C1=C(C)N(Cc2ccc(C(F)(F)F)cc2)C(=NCC2CC2)NC1c1cccc(Cl)c1 (stereo not drawn)	/	29	57*	/	/	68*
Cc1ccc([N+](=O)[O-])cc1N/C=C/C(=O)c1ccco1	-27	-63	-8	-49	-39	/
COc1ccc(-c2cc(=O)oc3cc(O)ccc23)cc1	26	15	2	64*	19	5
CC1(C)c2[nH]c3ccccc3c2C[C@H]2C(=O)N(Cc3cccc(F)c3)C(=O)N21	29	6	-14	51*	-13	-3
CCC(COC(=O)c1ccccc1)Oc1cc(NCc2ccccc2)c2ncn(C(C)C)c2c1 (stereo not drawn)	42	-4	-3	33	-8	64*
CCCC#Cc1ccc2c(c1)O[C@@H](CN(C)Cc1cccnc1)[C@H](C)CN([C@@H](C)CO)S2(=O)=O	/	17	0	/	/	31
COc1ccccc1NC(=O)N[C@@H]1CC[C@H](CCNS(=O)(=O)c2ccc(C)cc2)O[C@H]1CO	/	-5	10	/	/	-2
CCN(CC)C1Oc2cc3c(cc2C(c2cc(OC)c(OC)c(OC)c2)C1C)OCO3 (stereo not drawn)	21	64*	-34	8	15	?
COc1ccc(O)c(/C=N/NC(=O)c2ccc(CSc3nc(C)cc(C)n3)cc2)c1	41	4	/	45	31	53
CCCCCCCCCn1ccc(=N)cc1	54*	40	32	37	29	?
Cc1ccc(COn2c(-c3ccc(Cl)cc3)nc3ccc([N+](=O)[O-])cc32)cc1	38	/	/	20	-46	-274
CNC[C@@H]1Oc2ccc(NC(=O)CCN3CCOCC3)cc2CC(=O)N([C@H](C)CO)C[C@@H]1C	/	-6	/	/	/	2
Cc1cc(N2CCOCC2)n2ncc(-c3ccc(Cl)cc3)c2n1	79*	-17	/	82*	-21	-175
Cc1ccc(C2=C/C(=C/c3cccs3)C(=O)O2)cc1	-32	/	-3	53*	-3	/
CCc1ccccc1N(CC(=O)N1CCCC1)S(C)(=O)=O	0	-4	6	4	9	1
COc1ccc(S(=O)(=O)Nc2ccc3c(c2)C(=O)N([C@@H](C)CO)C[C@H](C)[C@@H](CN(C)CC2CCCCC2)OCCCC[C@H](C)O3)cc1	/	9	8	/	/	10
Cn1nnc2cc(C(=O)NC3CCCCC3)ccc21	-34	/	/	-19	59*	/
N#C[C@H]1[C@H](c2ccc(-c3ccccc3F)cc2)[C@H](CO)N1C(=O)C1CCC1	/	8	-15	/	/	-2
COc1ccc(OC)c(NC(=O)COC(=O)COc2ccc(Nc3ccccc3)cc2)c1	10	1	/	33	70*	-2
COc1cc(/C=C/C(O)=C/C(=O)/C=C/c2ccc(O)cc2)ccc1O	-13	20	-1	38	-13	63*
C[C@@H]1CN([C@@H](C)CO)S(=O)(=O)c2ccc(-c3ccc(C(=O)N(C)C)cc3)cc2O[C@@H]1CN(C)C(=O)C1CCC1	/	-2	23	/	/	-2
c1ccc(-c2c[n+]3c(n2-c2ccccc2)CCC3)cc1	-9	20	0	10	11	10
ClC1=C(Cl)C(Cl)=C(Cl)C1=C/C=C/c1ccccc1	-4	42	2	23	70*	-11
O=C(O)c1cccc(NS(=O)(=O)c2ccc3c(c2)C(=O)c2ccccc2C3=O)c1	6	3	-10	9	-3	-10
COc1ccc(-n2nc3c(N4CCC(C(=O)NCc5cccc(C)c5)CC4)nnc(C)c3c2C)cc1	12	/	-12	-6	-4	102*
SMILES	TROY NFkB inh	EWS-Fli inh	LGR2 antag	TWEAK-Fn14 inh	EBV LMP1 NFkB	PAX8 inh HTS
O=C(c1cc(-c2ccco2)on1)N1CCOCC1	-48	/	/	8	4	/
CC(C)CC#Cc1cnc2c(c1)C(=O)N([C@H](C)CO)C[C@H](C)[C@@H](CN(C)Cc1ccccc1F)O2	/	15	-9	/	/	/
O=C(C[C@@H]1C[C@H]2c3cc(NC(=O)NC4CCCC4)ccc3O[C@H]2[C@@H](CO)O1)NCc1cccc(F)c1	/	-8	0	/	/	-3
COc1ccc(N2C(=O)c3ccccc3NC2(C)C)cc1	-66	-86	-8	-12	42*	-115
CCOc1ccc(OCc2ccc(C(=O)O)o2)cc1	-49	/	/	52*	5	/
COc1ccc(C(=O)Nc2ccc3c(c2)OC[C@@H](C)N(C(=O)C2CC2)C[C@@H](C)[C@H](OC)CN(C)C3=O)cc1	/	-4	7	/	/	/
COCC#Cc1ccc([C@@H]2[C@@H](C#N)N(C(=O)Cc3ccccc3)[C@@H]2CO)cc1	/	5	-24	/	/	-14
CC1CCC(NC(=O)c2ccc3c(c2)OCO3)CC1 (stereo not drawn)	0	/	12	54*	17	-17
O=C1NC(=O)C(=Cc2ccc(Cl)cc2Cl)S1	54*	-37	-73	30	-4	-126
CSc1ccc(/C=C(\C#N)C(=O)NC2CCCCC2C)cc1 (stereo not drawn)	-11	-8	20	35	1	-11
CO[C@@H]1CN(C)C(=O)c2ccc(NC(=O)C3CC3)cc2OC[C@H](C)N(C(=O)c2cnccn2)C[C@H]1C	/	1	5	/	/	/
C[C@@H]1CN([C@H](C)CO)C(=O)Cc2cc(NS(=O)(=O)c3ccccc3)ccc2O[C@@H]1CN(C)S(=O)(=O)c1ccc(Cl)cc1	/	19	-3	/	/	104*
C[C@@H]1CN([C@H](C)CO)S(=O)(=O)c2ccc(C#CC3CC3)cc2O[C@H]1CN(C)C(=O)c1cccc(F)c1	/	23	7	/	/	-29
COC/C=C/C1=CC2=CC(=O)C(C)(OC(=O)c3cnc4ccccc4n3)C(=O)C2=CN1C1CC1 (stereo not drawn)	-5	-31	-5	14	-18	66*
COc1ccccc1C(=O)NC(=S)Nc1cccnc1Cl	78*	57*	84*	95*	28	40
COc1ccccc1NC(=O)CSc1ccc(-c2cccs2)nn1	26	0	-8	53*	4	2
